What all share (test): yeast three-hybrid, YBZ-1, SC-Leu-His + 0.5 mM 3-AT, 4 days
Common to all, as to settings: tags: N-Gal4 AD-HA kept; label: inside an RPR1-promoter hybrid RNA with tandem MS2 sites; ssRNA

One assay concerns the target PUM1 PUF domain R1-KSN (Homo sapiens, UniProt Q14671 828-1176, S863K;R864S;Q867N). In short, it runs like this:
(§1)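 The interaction score is the log change in variant frequency from input to selection. Scores were computed in log2 with a pseudocount of 1 for absent variants, using Illumina sequencing of PCR-amplified repeat regions. The input came from four days on SC-Leu and the selection from four days on SC-Leu-His + 0.5 mM 3-AT. The cells were strain YBZ-1 (LexA–MS2 coat fusion, HIS3 reporter) co-expressing Pumilio-1 PUF domain libraries and matching RNA elements from a centromeric plasmid.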

The next assay concerns the target PUM1 PUF domain R5-RRS (Homo sapiens, UniProt Q14671 828-1176, C1007R;Q1011S). Put shortly: as §1
The next assay concerns the target PUM1 PUF domain R7-KSG (Homo sapiens, UniProt Q14671 828-1176, S1079K;N1080S;E1083G). Put shortly:
as §1

The next assay deals with PUM1 PUF domain R3-TFF (Homo sapiens, UniProt Q14671 828-1176, C935T;R936F;Q939F). In short, it runs like this: as §1
The target of the next assay is T1, PUM1 PUF domain R6-VFQ (Homo sapiens, UniProt Q14671 828-1176, N1043V;Y1044F).
T1 sequence: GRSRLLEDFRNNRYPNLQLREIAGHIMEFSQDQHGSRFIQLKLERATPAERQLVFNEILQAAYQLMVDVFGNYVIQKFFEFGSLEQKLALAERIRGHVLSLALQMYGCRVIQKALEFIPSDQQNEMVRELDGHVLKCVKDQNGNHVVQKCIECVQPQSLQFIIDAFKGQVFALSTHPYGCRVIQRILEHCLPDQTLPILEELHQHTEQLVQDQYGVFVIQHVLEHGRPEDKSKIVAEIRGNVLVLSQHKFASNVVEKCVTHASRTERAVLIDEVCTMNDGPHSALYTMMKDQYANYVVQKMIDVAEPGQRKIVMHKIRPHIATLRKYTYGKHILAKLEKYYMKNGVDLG
Put shortly:
as §1

The target of another assay is PUM1 PUF domain R5-TRG (Homo sapiens, UniProt Q14671 828-1176, C1007T;Q1011G). Put shortly:
as §1

The target of another assay is PUM1 PUF domain R5-GLW (Homo sapiens, UniProt Q14671 828-1176, C1007G;R1008L;Q1011W). In short, it runs like this: as §1
Another assay deals with PUM1 PUF domain R4-VSL (Homo sapiens, UniProt Q14671 828-1176, N971V;H972S;Q975L). Put shortly: as §1
In another assay the target is T2, PUM1 PUF domain R6-LWQ (Homo sapiens, UniProt Q14671 828-1176, N1043L;Y1044W).
T2 sequence: T1 sequence with V216L, F217W
Put shortly: as §1

The target of a further assay is PUM1 PUF domain R5-RYS (Homo sapiens, UniProt Q14671 828-1176, C1007R;R1008Y;Q1011S). In short, it runs like this: as §1
Sequence of PUM1 PUF domain R5-RYS (Q14671 828-1176 C1007R/R1008Y/Q1011S): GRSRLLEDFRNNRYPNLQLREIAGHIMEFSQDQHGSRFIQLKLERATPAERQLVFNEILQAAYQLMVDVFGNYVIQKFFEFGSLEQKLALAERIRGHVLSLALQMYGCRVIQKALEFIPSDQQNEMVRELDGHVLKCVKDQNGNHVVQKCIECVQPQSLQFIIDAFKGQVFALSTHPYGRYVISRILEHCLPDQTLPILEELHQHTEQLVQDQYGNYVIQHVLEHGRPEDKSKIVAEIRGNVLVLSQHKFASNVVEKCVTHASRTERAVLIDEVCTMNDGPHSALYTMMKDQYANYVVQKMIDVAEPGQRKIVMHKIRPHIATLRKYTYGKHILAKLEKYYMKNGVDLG
Another assay addresses PUM1 PUF domain R4-SPA (Homo sapiens, UniProt Q14671 828-1176, N971S;H972P;Q975A). Put shortly: as §1
A further assay concerns the target PUM1 PUF domain R5-RFL (Homo sapiens, UniProt Q14671 828-1176, C1007R;R1008F;Q1011L). In short, it runs like this:
as §1

The target in another assay is PUM1 PUF domain R7-RVM (Homo sapiens, UniProt Q14671 828-1176, S1079R;N1080V;E1083M). In short, it runs like this: as §1
A further assay has as its target PUM1 PUF domain R2-EWV (Homo sapiens, UniProt Q14671 828-1176, N899E;Y900W;Q903V). Put shortly: as §1

Numbering of substitutions follows the chain as printed.

Sequence of PUM1 PUF domain R5-RRS (Q14671 828-1176 C1007R/Q1011S): as the sequence (Q14671 828-1176 C1007R/R1008Y/Q1011S) above, with Y181R counted along it
Sequence of PUM1 PUF domain R5-RFL (Q14671 828-1176 C1007R/R1008F/Q1011L): as the sequence (Q14671 828-1176 C1007R/R1008Y/Q1011S) above, with Y181F, S184L counted along it
Sequence of PUM1 PUF domain R4-SPA (Q14671 828-1176 N971S/H972P/Q975A): as the sequence (Q14671 828-1176 C1007R/R1008Y/Q1011S) above, with N144S, H145P, Q148A, R180C, Y181R, S184Q counted along it

Take “GGCUAGAACUAGUGGAUCCCCCGGCGCCCGGCGGCUCGAGCCCGGGUAAGUGUAAAUCGUCUGCAUGCCGCCGGGCGCCAUGCCUGCAGGUCGACUCUAGAAAACAUG”: the binding signal in the assay with PUM1 PUF domain R1-KSN was 4.24 log2 enrichment (interaction score).

With “GGCUAGAACUAGUGGAUCCCCCGGCGCCCGGCGGCUCGAGCCCGGGUAAGUGUGAAUAGUCUGCAUGCCGCCGGGCGCCAUGCCUGCAGGUCGACUCUAGAAAACAUG”, in the assay with PUM1 PUF domain R5-RRS, the binding signal is 1.53 log2 enrichment (interaction score).

As for “GGCUAGAACUAGUGGAUCCCCCGGCGCCCGGCGGCUCGAGCCCGGGUAAGUCUAAAUAGUCUGCAUGCCGCCGGGCGCCAUGCCUGCAGGUCGACUCUAGAAAACAUG”, the binding signal with PUM1 PUF domain R7-KSG was 0.94 log2 enrichment (interaction score).

For “GGCUAGAACUAGUGGAUCCCCCGGCGCCCGGCGGCUCGAGCCCGGGUAAGUGUAAUUAGUCUGCAUGCCGCCGGGCGCCAUGCCUGCAGGUCGACUCUAGAAAACAUG”, in the assay with PUM1 PUF domain R3-TFF, the binding signal was 1.36 log2 enrichment (interaction score).

“GGCUAGAACUAGUGGAUCCCCCGGCGCCCGGCGGCUCGAGCCCGGGUAAGUGAAAAUAGUCUGCAUGCCGCCGGGCGCCAUGCCUGCAGGUCGACUCUAGAAAACAUG”: the binding signal with PUM1 PUF domain R6-VFQ is 8.19 log2 enrichment (interaction score).

Regarding “GGCUAGAACUAGUGGAUCCCCCGGCGCCCGGCGGCUCGAGCCCGGGUAAGUGUAAAUAGUCUGCAUGCCGCCGGGCGCCAUGCCUGCAGGUCGACUCUAGAAAACAUG”, the binding signal in the assay with PUM1 PUF domain R5-TRG is 2.68 log2 enrichment (interaction score); with PUM1 PUF domain R5-GLW it was 2.11 log2 enrichment (interaction score); with PUM1 PUF domain R5-RRS, 2.42 log2 enrichment (interaction score); in the assay with PUM1 PUF domain R4-VSL, 2.71 log2 enrichment (interaction score); with PUM1 PUF domain R6-VFQ it was 3.65 log2 enrichment (interaction score); with PUM1 PUF domain R6-LWQ, 5.83 log2 enrichment (interaction score). The binding signal was 3.42 log2 enrichment (interaction score) with PUM1 PUF domain R5-RYS, 6.12 log2 enrichment (interaction score) with PUM1 PUF domain R3-TFF, 3.03 log2 enrichment (interaction score) with PUM1 PUF domain R4-SPA and 3.51 log2 enrichment (interaction score) in the assay with PUM1 PUF domain R5-RFL.

As for “GGCUAGAACUAGUGGAUCCCCCGGCGCCCGGCGGCUCGAGCCCGGGUAAGUUUAAAUAGUCUGCAUGCCGCCGGGCGCCAUGCCUGCAGGUCGACUCUAGAAAACAUG”, the results for the binding signal with PUM1 PUF domain R7-RVM and in the assay with PUM1 PUF domain R7-KSG were 2.72 log2 enrichment (interaction score) and 2.37 log2 enrichment (interaction score), respectively.

As for “GGCUAGAACUAGUGGAUCCCCCGGCGCCCGGCGGCUCGAGCCCGGGUAAGUGUAAAGAGUCUGCAUGCCGCCGGGCGCCAUGCCUGCAGGUCGACUCUAGAAAACAUG”, the binding signal with PUM1 PUF domain R2-EWV is 2.77 log2 enrichment (interaction score).

For the origin of these results see paper PMC8384837, “Expanding the binding specificity for RNA recognition by a PUF domain”.
